Data: PubChem BioAssay AID1508600 (Functional Genomics Laboratory (NCATS/FGL), 2020)
The campaign covered roughly 53,000 sequences. About 3,700 (7%) were called active. The full list was thinned out, with actives kept by preference. A number with no mark means an inactive call.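 The calls were made as follows: active = gene knockdowns whose robust z-score for IL-1 alpha signal is at least 2 or at most -2, so actives lie on both sides; inactive = the rest.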

assay: Components of the Cytosolic LPS Sensing Pathway: Gene Identification via Genome-wide siRNA Screen; details: RAW264.7 macrophages, IL-1a HTRF, actives lie on both sides, screened at 100 nM (by protocol), cells primed 5 h with Pam3CSK4 first;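 also: robust z of the log signal after scaling to non-targeting control siRNA wells of the plate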
Procedure, shortened: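 Read-out: IL-1a HTRF on supernatant, divided by plate negative-control median ×100, log-transformed and converted to robust z-score. Cells were RAW264.7 given 100 nM siRNA, Pam3CSK4-primed 5 hours, then LipidA-transfected 24 hour.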

Question: With GGUAAUGAGGACAUGGAUCTT against Lyrm4 as the sequence, how does the z-score read?
Answer: 0.467

Question: Which z-score does the source give for GGUCAAUAUUGGCUUAUGUTT against Tmem42 here?
Answer: -1.43

Question: Which z-score does the source give for CCACUUUAAAGGCUCUUCUTT against H3c8 here?
Answer: -2.17 (active)

Question: For GCCUAUUUGACGUGCAGAGTT against Crocc, which z-score is on record?
Answer: -0.0336

Question: Which z-score does the source give for GGGUAAUAGACCAUUUCUUTT against Olfr124 here?
Answer: 0.255

Question: Which z-score does the source give for GAGCUCUGCAUUUGGUUAGTT against Fam98b here?
Answer: 0.0904

Question: With GGGAAACAAAUUGUUUGCATT against Dnaaf4 as the sequence, how does the z-score read?
Answer: -0.461

Question: For CGUGGAAAGAAAAUUAUCATT against Psmd11, which z-score is on record?
Answer: -2.21 (active)

Question: For GGAAUUGGAUGUGAGCAACTT against Vasn, which z-score is on record?
Answer: 0.586

Question: Which z-score does the source give for GGGAAGAGUGGUGCAAUGATT against Olfr155 here?
Answer: 0.835

Question: For GCCUCCUAGUAUUUACAUGTT against Ube2j2, which z-score is on record?
Answer: 0.8

Question: For GGACAAAAGAUUCUUCAUCTT against Map1b, which z-score is on record?
Answer: 2.93 (active)

Question: For GGGUUUCUUGAUUCUGACCTT against Ccl5, which z-score is on record?
Answer: -2.33 (active)

Question: For GGAGAGUAUGGACAGUAUUTT against Pgc, which z-score is on record?
Answer: 2.96 (active)

Question: With GGAGUUAAUCAGUCAAAUGTT against Dclk2 as the sequence, how does the z-score read?
Answer: 0.754

Question: Which z-score does the source give for CCUUAGGUCUAAGUAAUCUTT against Dnase1l1 here?
Answer: 2.3 (active)

Question: Which z-score does the source give for GGUAUUAGCAAUUUUCUGGTT against Olfr619 here?
Answer: -0.681

Question: For GCCGUAUGGCAGGUAUUUUTT against Tmem266, which z-score is on record?
Answer: 3.27 (active)

Question: For CGGGACUAUUAUUACUCCATT against Ap2m1, which z-score is on record?
Answer: -1.22

Question: Which z-score does the source give for GCAUCCUUUGUCGAAGUGGTT against Clec18a here?
Answer: -0.495

Question: Which z-score does the source give for GGUGCAAUCAAAUGGAAUUTT against Nrf1 here?
Answer: 3.75 (active)

Question: Which z-score does the source give for GGAAAGAAACAGAAGCACATT against Il21 here?
Answer: -0.511

Question: For GCUGCGUAGAACCAUAUGCTT against Cst9, which z-score is on record?
Answer: -0.802

Question: With GGUCAAUGUGAUUGAGGAUTT against Acap1 as the sequence, how does the z-score read?
Answer: 0.869

Question: For GGAGAGCAUUCCCAUUGCUTT against Ddx6, which z-score is on record?
Answer: -2 (active)

Question: For GUGAAGAAAGUCAUCAAGATT against Olfr1506, which z-score is on record?
Answer: -0.182

Question: Which z-score does the source give for CCGUUAGGUUUUUAUCCAATT against Ube2b here?
Answer: 0.193

Question: Which z-score does the source give for GGCACUUCCUCCCUCAACATT against 4833420G17Rik here?
Answer: -0.57

Question: Which z-score does the source give for GCUAGACCCAUAAUAAAACTT against Synpo2l here?
Answer: -0.851

Question: For GGUCAUAAGAAGCUCAAGATT against Serpinb9d, which z-score is on record?
Answer: 0.268

Question: With GGAAUUAAAGAGGAACUCCTT against Adamts20 as the sequence, how does the z-score read?
Answer: 0.172

Question: Which z-score does the source give for CCUAUACAUGCUACUGAACTT against Itga9 here?
Answer: -0.723

Question: For GCCAUGUCAAUCAAUCACUTT against Nucks1, which z-score is on record?
Answer: -2.57 (active)

Question: Which z-score does the source give for GUGAAGAGGAGCAGGACUUTT against Klrc3 here?
Answer: 0.261

Question: For GGAAAACAGCUUUGAUUGGTT against Tmem232, which z-score is on record?
Answer: 0.868

Question: Which z-score does the source give for GUACCUCAGAGCUCUGCAUTT against Helt here?
Answer: -0.292

Question: Which z-score does the source give for GCUGAAGGCGACAAUGGAUTT against Ak2 here?
Answer: -0.0901

Question: For “GGCAAAGAAUGCACUUUCUTT against Elapor2”, which z-score is on record?
Answer: -0.536

Question: For GCAGAGGUACGUGUUUGACTT against Gdf5, which z-score is on record?
Answer: 0.933

Question: For GGAGUGAUGUCCAUACUGGTT against Leap2, which z-score is on record?
Answer: -2.57 (active)

Question: For GGUAACUGAUUGCUUAGAUTT against Smndc1, which z-score is on record?
Answer: 0.836

Question: Which z-score does the source give for CGGUAGCCAUAUUAAUAUCTT against Spink2 here?
Answer: 0.417

Question: Which z-score does the source give for CCAUGUGUAAAGGGAGAAATT against Nxph2 here?
Answer: 0.893

Question: Which z-score does the source give for GCUGGUGUCUUAUGGCCUATT against 9130008F23Rik here?
Answer: -2.02 (active)

Question: Which z-score does the source give for GGACACAGACAAUGAAAUGTT against Fetub here?
Answer: -2.35 (active)

Question: For GGCAGCUCUGACUUUAUAATT against Klhdc3, which z-score is on record?
Answer: -1.63

Question: Which z-score does the source give for GGAAUUCACAGAUACCGUGTT against Guca1a here?
Answer: 0.93

Question: For GUGGCGAUAUCCAGAGAUGTT against Vmn1r18, which z-score is on record?
Answer: 0.261

Question: Which z-score does the source give for CGGUAUCUUGGUCAACCUGTT against Naaa here?
Answer: 0.955

Question: Which z-score does the source give for GGCUAAAUAUGUGAUUAGUTT against Maob here?
Answer: -0.311

Question: With GGACAAAGAGGCAAUGGGATT against Dnajb9 as the sequence, how does the z-score read?
Answer: 1.08

Question: With GGUGCUGCUGAGAUUUUUCTT against Pxt1 as the sequence, how does the z-score read?
Answer: 0.555

Question: With CCCUUCUCUGAGACAACACTT against Tcirg1 as the sequence, how does the z-score read?
Answer: 1.42

Question: For GCAUGCGCCCUAAAGGAAATT against Zmynd15, which z-score is on record?
Answer: 0.687

Question: Which z-score does the source give for GCAGUGUUGUCAAAACUUGTT against Mtfmt here?
Answer: 1.54

Question: Which z-score does the source give for GGGCCAAUGAUGGACUUCCTT against Syp here?
Answer: 0.33

Question: For GGACGGUCCUCUUAAAAGATT against Chat, which z-score is on record?
Answer: -0.394

Question: With GCCAAAAGUCGAGCACCUCTT against Lrrc8d as the sequence, how does the z-score read?
Answer: 0.43

Question: With GGAUUCAGCAGCUUCAGAATT against Rex1bd as the sequence, how does the z-score read?
Answer: 0.221

Question: Which z-score does the source give for GGAAAAGGAAUUCUCCAGATT against Atrip here?
Answer: 0.624

Question: With GCUAUUAGGAAAUGAAAGATT against Ncald as the sequence, how does the z-score read?
Answer: 0.384

Question: For GCAGUGUAUACCUGGGCUATT against 1700001C19Rik, which z-score is on record?
Answer: 0.388

Question: Which z-score does the source give for CCUGAUACUAACAAGGAAATT against Afmid here?
Answer: -0.625

Question: For GGAUAACCAACAAGGUUUUTT against Mgst1, which z-score is on record?
Answer: 0.701

Question: With GGAUGUGAAUGAGUGUGAGTT against Fbln7 as the sequence, how does the z-score read?
Answer: 0.368

Question: Which z-score does the source give for GGAGACCAAAAAGAAAUAATT against Cmas here?
Answer: 0.622

Question: Which z-score does the source give for CGAAUGAAAGAAUACCGUGTT against Dnajc6 here?
Answer: 0.0901

Question: With GCAUGAGGAAAAAUCUUCATT against Neurod4 as the sequence, how does the z-score read?
Answer: -0.158

Question: For GGUGAUGAAAAGAAUUGCATT against Pitrm1, which z-score is on record?
Answer: 0.417

Question: For CGAAGUGAGAAUUGAAUUUTT against Zp2, which z-score is on record?
Answer: 1.51

Question: With “GGAUGUCCGGAAGAUGUUUTT against Celf3” as the sequence, how does the z-score read?
Answer: -0.284

Question: For GGAAGACCUUGAAUUCCAGTT against Tspan31, which z-score is on record?
Answer: 2.87 (active)

Question: With GGAAAUUGGAGAUUUUUCCTT against Ccdc54 as the sequence, how does the z-score read?
Answer: -1.02

Question: Which z-score does the source give for GGAAAAUGAUAGCAGACAUTT against Zfp810 here?
Answer: -1.72

Question: For GCUUACUACCAUUGGGAAUTT against Samt2, which z-score is on record?
Answer: 1.65

Question: With GGUCAUAGCUUAGAAGGUGTT against Rhov as the sequence, how does the z-score read?
Answer: -0.233

Question: With GGCAUGACUUCCACAUGAATT against Pdcd1 as the sequence, how does the z-score read?
Answer: 0.672

Question: Which z-score does the source give for GAACUGAAGAAGCAGAUUGTT against Isg15 here?
Answer: 0.601

Question: Which z-score does the source give for GGCUGAAAUAAAACAAGAATT against Use1 here?
Answer: -0.778

Question: With GCAUCUCACUUUUGACCUATT against Retreg2 as the sequence, how does the z-score read?
Answer: 0.928

Question: With GCAGAUCAUUCCCGUGUUGTT against P2ry14 as the sequence, how does the z-score read?
Answer: 0.565

Question: Which z-score does the source give for GCUACGCAAUAAGACCACATT against Lamc3 here?
Answer: 2.25 (active)

Question: With GGCUCUCAUCCAUCUCCUUTT against Olfr715 as the sequence, how does the z-score read?
Answer: -1.79

Question: For GGAAUUAUGAACAAAUUGCTT against H2-M9, which z-score is on record?
Answer: 0.702

Question: With GGAUGCAUUUUUUCUGGAATT against Nop53 as the sequence, how does the z-score read?
Answer: 0.85

Question: For GUUCCUGCUGAUCAAGGACTT against Nsmce3, which z-score is on record?
Answer: 0.2

Question: Which z-score does the source give for GGCAAAAAUUUUUUCAUGCTT against Abcb4 here?
Answer: -0.47

Question: Which z-score does the source give for GUGGAAGACUUCACCGGACTT against Arxes1 here?
Answer: 2.01 (active)

Question: With GGAAGAGAGAUUCCUAUAGTT against Sec11a as the sequence, how does the z-score read?
Answer: -2.03 (active)

Question: Which z-score does the source give for GGAAGCUUUGGGAAACAGUTT against Bmp2 here?
Answer: -0.226

Question: With GGAUCUGUGAGUUUGUAGCTT against D930030D11Rik as the sequence, how does the z-score read?
Answer: 0.585

Question: For “CCUUCUGCGGCUCAGUCUATT against Bach2os”, which z-score is on record?
Answer: -0.199

Question: For GCACCUCUGACAAGGUUCUTT against Plin1, which z-score is on record?
Answer: 2.65 (active)

Question: Which z-score does the source give for GCAUAUGACACCGUAUCAGTT against Gprc5d here?
Answer: 0.914

Question: Which z-score does the source give for GCAGAUAAUCUAGCAAAGATT against Agps here?
Answer: 0.903

Question: For CCAUUCCAAAGGUAUUAGCTT against Olfr619, which z-score is on record?
Answer: -0.244

Question: For UAACUGGGCUCACGUUGACTT against Pou2f1, which z-score is on record?
Answer: 0.47

Question: For GGUGCCGCACACAAACAAUTT against Hipk2, which z-score is on record?
Answer: -2.02 (active)

Question: With CCGACCAGAAGCUUUAAAGTT against Msrb1 as the sequence, how does the z-score read?
Answer: 1.05

Question: With GCUAGGUUGGAUAUAUAUGTT against Mypn as the sequence, how does the z-score read?
Answer: -0.0247

Question: With CCUGUACAUUGUGUAAUGUTT against Pcdh8 as the sequence, how does the z-score read?
Answer: 0.0925

Question: With GCAGGAUUUUCACCAACAGTT against Gh as the sequence, how does the z-score read?
Answer: -0.215

Question: With GCUUGUGUUUUAGAGCCGCTT against Mat1a as the sequence, how does the z-score read?
Answer: 0.653

Question: Which z-score does the source give for GGGAUCCUCUUGACAUUCCTT against Epdr1 here?
Answer: 3.87 (active)

Question: For GGAUAUACACAACAGGCACTT against Tceal9, which z-score is on record?
Answer: 0.422

Question: With CCAGAAACUAGCCUACUACTT against Vgll2 as the sequence, how does the z-score read?
Answer: 0.395

Question: Which z-score does the source give for GCCACUAUCUGGAUAAGGATT against Ftl1 here?
Answer: -3.54 (active)

Question: With GGCCUGCUACUUUUGAUGCTT against Olfr166 as the sequence, how does the z-score read?
Answer: 0.0524
